High-throughput results as filed in PubChem BioAssay.
PrP UTR inh: inhibition of PrP 5' UTR reporter expression; inhibition, % (concentration not given with the values); 340,000 tested, 0.35% active; cell-based PrP 5' UTR mRNA reporter, plate reader; in the data active = inhibition above about 52%; also: 0 = median of the neutral control wells
Sa ugtP lethal: compounds lethal to S. aureus RN4220 ugtP deletion mutant; OD600 growth, 16 h; growth inhibition, % (concentration not given with the values); 330,000 tested, 0.54% active; in the data active = growth inhibition above about 68%;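 also: plate controls were untreated wells for no effect and antibiotic for full effect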
TcdB inh: blocks C. difficile toxin B glycohydrolase activity | inhibition, % at 9.99 µM | TcdB glycohydrolase enzymatic assay, plate reader | 350,000 tested, 0.24% active | AID 652162; in the data active = inhibition above about 10%
RN4220 kill: S. aureus RN4220 growth inhibition | OD600, 16 h | inhibition, % (concentration not given with the values) | 330,000 tested, 0.33% active; in the data active = inhibition above about 85%;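 also: plate controls were untreated cells for no effect and reference antibiotic for full effect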
PfHsp40 rescue: compounds rescuing yeast from Plasmodium falciparum HSP40 toxicity | AID 504582 | S. cerevisiae expressing PfHsp40, growth rescue, ATP luminescence | growth rescue, % at 12.5 µM | 340,000 tested, 0.68% active; in the data active = growth rescue above about 28%, passing the limit was not always enough; inconclusive = no clear call, values can overlap the other calls;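 also: yeast W303a lacking pdr1 and pdr3 grown in galactose medium; growth measured after three days at 30 °C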
PrP UTR cherry: prion 5' UTR mRNA inhibition, cherry-pick retest. shares compounds with PrP UTR inh. 1,100 tested, 48% active. cell-based prion protein 5' UTR reporter, plate reader. inhibition, % at 2.5 µM. AID 504592; in the data active = inhibition above about 54%; inconclusive = no clear call, values can overlap the other calls
Active calls of the source: *; ? = inconclusive; . = not tested or not shown. An excerpt weighted towards active compounds, which were near 1.2% of everything screened.

SMILES	PrP UTR inh	Sa ugtP lethal	TcdB inh	RN4220 kill	PfHsp40 rescue	PrP UTR cherry
CCOc1ccc(NC(=O)c2ccccn2)cc1	62*	-2	1	-4	-3	72*
C[C@@H]1CN([C@H](C)CO)C(=O)c2cccc(NC(=O)C3CCOCC3)c2O[C@@H]1CN(C)Cc1ccc(-c2ccccc2)cc1	.	.	-1	.	.	.
N#Cc1c(NC(=O)CSc2ncn[nH]2)sc2c1CCCCC2	74*	-10	.	3	-1	77*
Cc1ccc(C(=O)Nc2cc3ccccc3oc2=O)cc1	86*	-2	-2	-4	-2	86*
O=C(NN=C1CCCc2ccccc21)c1cc([N+](=O)[O-])cc([N+](=O)[O-])c1	.	4	.	3	.	.
O=C(Nc1ccc(F)cc1)N[C@@H]1C=C[C@@H](CC(=O)N2CCCCC2)O[C@H]1CO	.	.	0	.	.	.
O=C(NC1CCCCC1)c1n[nH]c2c1CCCCC2	79*	.	4	.	-2	59*
Cc1nc(C)n(C(C)CNC(=O)c2ccco2)n1 (stereo not drawn)	61*	3	1	3	0	4
CCCCC(=O)NC(=S)Nc1cccc(Cl)c1N1CCCCC1	-8	55	0	-16	-2	.
C[C@@H]1O[C@@H](O[C@H]2C[C@@H](O)[C@]3(CO)[C@H]4[C@H](O)C[C@]5(C)[C@@H](C6COC(=O)C6)CC[C@]5(O)[C@@H]4CC[C@]3(O)C2)[C@H](O)[C@H](O)[C@H]1O (stereo partly drawn)	59*	.	1	.	0	70*
C[C@@H]1CCCCO[C@@H](CN(C)C(=O)Cc2ccccc2)[C@H](C)CN([C@H](C)CO)C(=O)c2cc(NS(=O)(=O)c3cccs3)ccc2O1	.	.	0	.	.	.
CCOC(=O)c1c(C)[nH]c(C(=O)NN=Cc2ccccc2O)c1C	.	0	.	7	.	.
COc1ccccc1N(C(=O)CCl)c1cn(C(C)=O)c2ccccc12	-27	19	1	4	0	.
COc1cc(C=NNc2nc(=O)[nH]nc2C)ccc1O	.	3	.	4	.	.
O=C(CSc1nnc(-c2ccccc2)c(-c2ccccc2)n1)Nc1ncc(Cl)cc1Cl	-5	4	.	5	0	.
COC(=O)[C@H](Cc1c[nH]c2ccccc12)NC(=O)Cc1c[nH]c2ccccc12	-18	1	2	-1	0	.
Cc1cc2sc3ccc(C#CC4(O)CCCCC4)cc3c(=O)c2cc1C	92*	8	-2	-4	1	93*
C/C=C/c1ccc2c(c1)O[C@H](CN(C)C(=O)c1cccc(F)c1)[C@@H](C)CN([C@@H](C)CO)S2(=O)=O	.	.	2	.	.	.
Oc1cccc(Nc2nc(O)c(/C=C3\C=Nc4ccccc43)s2)c1	-36	2	2	2	-1	.
Cc1ccc(-c2cc3c(nn2)-c2ccccc2C3=O)cc1	76*	48	0	46	0	82*
Cc1ccc([N+](=O)[O-])c(OCCN2C(=O)NC(C)(C)C2=O)c1	53*	5	1	-3	0	-18
COc1ccc(CCNC(=O)Cn2cnc3sc(C)c(-c4ccc(F)cc4)c3c2=O)cc1OC	73*	5	1	-1	-1	?
COc1cc2c(c(OC)c1O)-c1ccc(OC)c(=O)cc1C(NC(=O)C(F)(F)F)CC2 (stereo not drawn)	54*	.	-11	.	-1	90*
COc1ccc2c(c1OC)c(=O)n1c3ccc(OC(C)C(=O)NCCN4CCOCC4)cc3c3ccnc2c31 (stereo not drawn)	-30	4	5	-1	0	.
O=C(NNC(=O)c1cccs1)c1ccco1	64*	-11	1	-2	3	88*
SMILES	PrP UTR inh	Sa ugtP lethal	TcdB inh	RN4220 kill	PfHsp40 rescue	PrP UTR cherry
Clc1ccc(-n2ncc3c(N4CCCCCC4)ncnc32)cc1	79*	-7	1	-3	0	70*
COc1ccc(S(=O)(=O)NCC(c2cccnc2)N2CCN(c3ccc(F)cc3)CC2)cc1C (stereo not drawn)	52*	-10	.	-18	-1	-2
Cc1ccc(-c2csc3ncnc(N4CCN(S(=O)(=O)c5ccc(C#N)cc5)CC4)c23)cc1	.	.	0	.	.	.
COc1ccc(-c2ccnc3cc(C(=O)O)nn23)cc1	84*	2	1	0	1	-9
CN(C)CCN1C(=O)c2cccc3cc([N+](=O)[O-])cc(c23)C1=O	66*	.	0	.	-1	84*
CC(=O)OCC(=O)[C@@]1(O)C(C)CC2C3CCC4=CC(=O)C=C[C@]4(C)[C@@]3(F)C(O)C[C@@]21C (stereo partly drawn)	.	-5	.	4	.	.
c1ccc(-c2ccc3[nH]ccc3c2)cc1	-33	14	-4	-3	10	.
COc1cc(SC)ccc1C(=O)Nc1nc2ccccc2[nH]1	96*	.	-2	.	0	98*
CN1c2ccc(-c3ccccc3)cc2[C@@H]2[C@@H](CCN2C(=O)Cc2cccnc2)[C@H]1CO	.	.	-1	.	.	.
COCC(=O)N1[C@H](CO)[C@@H](c2ccccc2)[C@@H]1CN(C)C(=O)c1cccnc1	.	.	-4	.	.	.
O=C(NN=Cc1ccc[nH]1)c1ccc(O)cc1	.	5	.	3	.	.
COc1cc2c(c(OC)c1OC)-c1ccc(OC)c(=O)cc1[C@@H](N(C)CC#CCO)CC2	80*	.	-12	.	1	91*
COCC(=O)N1CC[C@@H]2[C@H]1c1cc(-c3ccc(OC)cc3)ccc1N(C)[C@@H]2CO	.	.	6	.	.	.
CC1=CC2OC3CC4OC(=O)C=CC=CC(C(C)O)OCC(O)C(C)CC(=O)OCC2(CC1O)C4(C)C31CO1 (stereo not drawn)	95*	.	1	.	.	95*
C[C@@H]1CN([C@H](C)CO)C(=O)c2cc(NC(=O)CCCN(C)C)ccc2O[C@@H]1CN(C)S(=O)(=O)c1ccccc1	.	.	0	.	.	.
O=C(O)[C@]1(Cc2ccccc2)N=C(c2ccc(OCCCO)cc2)O[C@@H]1c1ccccc1	.	.	-1	.	.	.
COc1ccc(/C=C/c2c(-c3ccc(OC)cc3)oc3ccc(-c4ccc(OC)cc4)cc23)cc1	5	.	1	.	-1	.
COc1ccc(C)cc1S(=O)(=O)NC1CCCCCC1	-12	11	3	4	-1	.
CN1c2ccc(-c3ccccc3F)cc2[C@@H]2[C@@H](CCN2S(=O)(=O)c2ccccc2F)[C@H]1CO	.	.	-2	.	.	.
Cc1ccccc1N=Nc1c(C)[nH]n(-c2ccccc2)c1=O	.	1	.	-1	.	.
COc1ccccc1-c1ccc2c(c1)[C@@H]1[C@@H](CCN1C(=O)c1ccncc1)[C@@H](CO)N2	.	.	-3	.	.	.
CC(=O)OC1CC(OC2C(O)CC(OC3C(O)CC(OC4CCC5(C)C(CCC6C5CCC5(C)C(C7=CC(=O)OC7)CCC65O)C4)OC3C)OC2C)OC(C)C1OC1OC(CO)C(O)C(O)C1O (stereo not drawn)	96*	.	2	.	0	90*
Cc1noc(C)c1NC(=O)N(C)C[C@H]1OCCCC[C@@H](C)Oc2ccc(N(C)C)cc2C(=O)N([C@H](C)CO)C[C@@H]1C	.	.	-6	.	.	.
COc1ccc(C2CC(c3ccccc3)=NN2c2ccc(S(N)(=O)=O)cc2)cc1OC (stereo not drawn)	-20	-11	0	-11	2	.
COc1ccc(OC)c(C2C=C(c3ccc(C)c(C)c3)Nc3nnnn32)c1 (stereo not drawn)	69*	-1	.	3	-1	3
Cc1cc(C(=O)N2CC=C(c3ccccc3)CC2)c2ccccc2n1	52*	0	-2	-2	0	74*
c1nc(CCO[C@H]2CCCCO2)cc2cc3c(cc12)OCO3	63*	.	1	.	1	36
O=C(N/N=C/c1cc([N+](=O)[O-])ccc1O)C1CC1	-9	.	-2	.	0	.
COc1ccc(CN(C)C[C@@H]2OCCCC[C@@H](C)Oc3ccc(NC(=O)CCC(F)(F)F)cc3C(=O)N([C@H](C)CO)C[C@H]2C)cc1	.	.	-3	.	.	.
